Screens from PubChem.
G9a block – qHTS Assay for Inhibitors of Histone Lysine Methyltransferase G9a; Histone-lysine N-methyltransferase EHMT2 (Homo sapiens), Q96KQ7; G9a H3K9 monomethylation, AlphaScreen, 2 h; Potency, µM (titrated, usually from 102 µM), without a hit: top-dose activity, negative = inhibition, most hits filed as inhibitors; 8.8% of 350,000 active; also: % is scaled to controls: 0 for no effect and ±100 for the full control effect; nearly all actives have a fitted effect of over 75% in size
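Enzyme 20 nM + cpd, 15 min RT; add b-H3K9 pep 500 nM / SAM 20 uM; 2 h RT; anti-H3K9me1 Ab 0.5 ug/mL + SA donor / anti-rabbit acceptor beads 20 ug/mL each, 10 min; AlphaScreen read.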
Sfp PPTase inh – qHTS Assay for Inhibitors of Bacillus subtilis Sfp phosphopantetheinyl transferase (PPTase). 3.5% of 310,000 active. AID 1490, 2009. Potency, µM, for inactives: largest response in the series, negative = inhibition, usual class: inhibitors. 4'-phosphopantetheinyl transferase ffp (Bacillus subtilis), Q9F4F7. Biochemical Sfp PPTase activity, qHTS;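 also: the enzyme is Sfp with the accession as filed and its product quenches rhodamine fluorescence; 0% = enzyme reaction without inhibitor and -100% = no enzyme wells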
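Buffer: 50 mM Hepes-Na pH 7.6, 10 mM MgCl2, 0.01% Nonidet P-40, 0.01% BSA. Enzyme 15 nM, pre-exposed to compound 15 min; substrates then added and fluorescence change tracked over 30 min.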
BAZ2B block – qHTS Assay for Inhibitors of BAZ2B | AlphaScreen BAZ2B-H3K14Ac peptide displacement | Potency, µM (series often up to 114 µM), inactives show top-dose activity change, negative = inhibition, actives largely listed as inhibitors | AID 504333, 2011 | 4.4% of 360,000 active | Bromodomain adjacent to zinc finger domain protein 2B (Homo sapiens), Q9UIF8; also: % is scaled to controls: 0 for no effect and ±100 for the full control effect; nearly all actives have a fitted effect of over 60% in size
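In this displacement format the biotinylated H3(5-23) peptide acetylated at Lys14 serves as ligand at 50 nM, with BAZ2B at 50 nM in PBS pH 7.4 containing 0.01% Tween-20. Donor and acceptor beads are 10 ug/mL final.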
JMJD2A Tudor – qHTS Assay for Inhibitors of JMJD2A-Tudor Domain. 4.4% of 390,000 active. Potency, µM (highest dose often 114 µM), inactives show top-dose activity change, negative = inhibition, most hits filed as inhibitors. AlphaScreen JMJD2A-Tudor / H3K4me3 peptide binding; also: % is scaled to controls: 0 for no effect and ±100 for the full control effect; nearly all actives have a fitted effect of over 50% in size
Target sequence (O75164 whole entry, looked up, the tested form may be a part): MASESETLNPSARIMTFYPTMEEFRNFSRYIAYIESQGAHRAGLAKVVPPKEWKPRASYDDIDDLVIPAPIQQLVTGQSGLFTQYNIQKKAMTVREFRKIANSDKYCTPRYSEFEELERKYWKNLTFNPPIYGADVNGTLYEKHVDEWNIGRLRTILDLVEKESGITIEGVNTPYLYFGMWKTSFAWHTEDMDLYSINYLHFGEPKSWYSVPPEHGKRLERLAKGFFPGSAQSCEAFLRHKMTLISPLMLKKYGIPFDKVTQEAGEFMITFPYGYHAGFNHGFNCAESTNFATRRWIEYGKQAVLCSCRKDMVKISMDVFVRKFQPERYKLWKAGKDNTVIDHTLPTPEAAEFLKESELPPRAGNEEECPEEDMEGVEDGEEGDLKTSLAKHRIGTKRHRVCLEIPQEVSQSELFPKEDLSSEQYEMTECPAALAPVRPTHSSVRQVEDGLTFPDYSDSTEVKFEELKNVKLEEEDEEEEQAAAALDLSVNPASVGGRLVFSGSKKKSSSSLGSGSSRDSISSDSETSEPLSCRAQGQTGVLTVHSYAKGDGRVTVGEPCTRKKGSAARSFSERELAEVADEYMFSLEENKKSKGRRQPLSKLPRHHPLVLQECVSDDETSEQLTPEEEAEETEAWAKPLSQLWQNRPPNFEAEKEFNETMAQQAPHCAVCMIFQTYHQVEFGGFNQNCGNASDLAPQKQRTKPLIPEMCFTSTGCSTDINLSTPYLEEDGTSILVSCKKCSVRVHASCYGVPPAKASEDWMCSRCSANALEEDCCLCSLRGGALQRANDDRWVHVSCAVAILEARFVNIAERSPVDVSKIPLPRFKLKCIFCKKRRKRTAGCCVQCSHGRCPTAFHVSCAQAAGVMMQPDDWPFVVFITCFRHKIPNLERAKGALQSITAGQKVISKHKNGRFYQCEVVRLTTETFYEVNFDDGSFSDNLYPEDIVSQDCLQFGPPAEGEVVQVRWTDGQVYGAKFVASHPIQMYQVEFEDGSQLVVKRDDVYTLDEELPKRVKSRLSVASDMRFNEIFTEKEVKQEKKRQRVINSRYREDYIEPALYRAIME
HP1b chromo inh – HTS for Inhibitors of HP1-beta Chromodomain Interactions with Methylated Histone Tails | Chromobox protein homolog 1 (Homo sapiens), P83916 | AlphaScreen HP1-beta / biotin-H3K9me3 peptide binding | Potency, µM (series often up to 114 µM), without a hit: top-dose activity change, negative = inhibition, hits mostly inhibitors | 0.56% of 390,000 active | AID 540317, 2011; also: nearly all actives have a fitted effect of over 70% in size
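Compound inhibition of the preformed complex between 50 nM HP1-beta and 50 nM biotinylated H3K9me3 peptide was read by AlphaScreen. Buffer was PBS pH 7.4 with 0.01% Tween-20. Incubations ran 30 min at room temperature, with 10 ug/mL donor/acceptor beads.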
L3MBTL1 inh – qHTS Assay for the Inhibitors of L3MBTL1; Lethal(3)malignant brain tumor-like protein 1 (Homo sapiens), Q9Y468; AlphaScreen L3MBTL1–H3K9me1 peptide binding; Potency, µM (titrated, usually from 57.1 µM), for inactives: at the highest dose activity, negative = inhibition, hits mostly inhibitors; 0.66% of 230,000 active; also: % is scaled to controls: 0 for no effect and ±100 for the full control effect; nearly all actives have a fitted effect of over 60% in size
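AlphaScreen assay: L3MBTL1 (50 nM final) was preincubated 30 min at room temperature with biotinylated H3(1-15)K9me1 peptide (75 nM final), then 30 min with library compounds; streptavidin donor and nickel chelate acceptor beads (10 ug/mL final) added, 30 min dark.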
The depositor's hits bear a star; [ ] = remark or other dose. Shown are actives, neighbours in structure and some others; about 12% of the full set was active somewhere. Calls follow the shape of the dose curve; as a rule, active = well fitted curve in the direction sought with a large enough effect; inconclusive = small, poorly fitted or top-dose-only effect, or another doubt; inactive = no such curve, though single readings can be large; an effect the other way counts as inactive or inconclusive. Potency is read from the fitted curve at half-maximal effect.

What do the screens show for `Cc1cc(Cl)ccc1NC(=O)CN1C(=O)CSc2ccc(S(=O)(=O)N(C)C)cc21`?
G9a block: -1.3%[59 µM]; BAZ2B block: -3.4%; JMJD2A Tudor: -9.4%; HP1b chromo inh: 18.0%

How did O=C(O)/C(=C\c1ccc(-c2ccc(F)cc2)o1)c1ccccc1 do in these assays?
G9a block: inconclusive; Sfp PPTase inh: 8.91µM*; JMJD2A Tudor: inconclusive; HP1b chromo inh: 2.4%; L3MBTL1 inh: -20.1%

How did c1ccc(-c2nnc(N3CCCC3)nc2-c2ccccc2)cc1 do in these assays?
G9a block: 30.6%; Sfp PPTase inh: -16.5%; BAZ2B block: -10.1%; JMJD2A Tudor: -10.2%; HP1b chromo inh: 35.1%

What do the screens show for `CN1C(=O)C(=O)/C(=C(/O)c2ccc(Br)cc2)C1c1cccc([N+](=O)[O-])c1` (stereo not drawn)?
G9a block: 50.1µM*; Sfp PPTase inh: 17.8%; BAZ2B block: -9.1%; JMJD2A Tudor: -25.2%; HP1b chromo inh: 9.8%; L3MBTL1 inh: -2.1%

Results for O=C(Nc1nnc(C2=COCCO2)o1)C1CCCCC1 ?
G9a block: -23.0%; Sfp PPTase inh: -16.7%; JMJD2A Tudor: inconclusive; HP1b chromo inh: 25.8%

What do the screens show for `CC(=O)c1ccc(Sc2ccc(C(C)=O)cc2)cc1`?
G9a block: 3.2%[59 µM]; Sfp PPTase inh: 12.1%; BAZ2B block: 1.7%; JMJD2A Tudor: 10.0%; HP1b chromo inh: 40.4%; L3MBTL1 inh: 68.0%

How did CC1=NN(C(N)=S)C(=O)C1N=Nc1c(Cl)cc([N+](=O)[O-])cc1Cl (stereo not drawn) do in these assays?
G9a block: 25.1µM*; Sfp PPTase inh: -0.8%; BAZ2B block: 39.8µM*; JMJD2A Tudor: 28.2µM*; HP1b chromo inh: inconclusive; L3MBTL1 inh: -9.9%

How did COc1cc(NS(C)(=O)=O)ccc1Cc1c2ccccc2nc2ccccc12 do in these assays?
Sfp PPTase inh: -8.4%

Results for O=C(CSc1oc(-c2ccco2)nc1S(=O)(=O)c1ccc(Cl)cc1)NCC1CCCO1 (stereo not drawn) ?
G9a block: 44.7µM*; Sfp PPTase inh: -16.1%; BAZ2B block: -0.8%; JMJD2A Tudor: inconclusive; HP1b chromo inh: 2.3%

How did Clc1ccc(-c2csc(=Nc3cccnc3)n2CCCn2ccnc2)cc1Cl do in these assays?
G9a block: 11.2µM*; Sfp PPTase inh: -7.6%; BAZ2B block: 11.2µM*; JMJD2A Tudor: 39.8µM*; HP1b chromo inh: inconclusive; L3MBTL1 inh: inconclusive

What do the screens show for `CC1(C)C2CCC1(C)C(NCC(O)COc1ccc(C#N)cc1)C2` (stereo not drawn)?
G9a block: inconclusive; Sfp PPTase inh: inconclusive; BAZ2B block: 25.1µM*; JMJD2A Tudor: 12.6µM*; HP1b chromo inh: -23.3%

What do the screens show for `COc1ccccc1NC(=O)c1sc2nc(C)c(C(=O)Nc3ccc(C)cc3C)c(-c3ccco3)c2c1N`?
G9a block: -5.2%[59 µM]; BAZ2B block: 0.5%; JMJD2A Tudor: -8.5%; HP1b chromo inh: 38.9%

What do the screens show for `Cc1ccc(-n2nc(CO)c(C(=O)NCCC(C)C)n2)cc1C`?
G9a block: -0.5%[59 µM]; BAZ2B block: -0.2%; JMJD2A Tudor: -6.3%; HP1b chromo inh: 26.9%

How did CC1=NN(c2ccccc2)C(=O)/C1=C\c1sccc1C do in these assays?
G9a block: inconclusive; Sfp PPTase inh: -3.4%; BAZ2B block: 7.08µM*; JMJD2A Tudor: inconclusive; HP1b chromo inh: inconclusive; L3MBTL1 inh: -26.0%

Results for CCOC(=O)N1CCN(S(=O)(=O)c2ccc(C(=O)N(CCN(CC)CC)c3nc4ccc(C)cc4s3)cc2)CC1 ?
G9a block: 50.1µM*; Sfp PPTase inh: -9.3%; BAZ2B block: inconclusive; JMJD2A Tudor: inconclusive; HP1b chromo inh: -18.0%

How did COc1ccc(-c2onc(C)c2C)cc1S(=O)(=O)N1c2ccccc2CC1C (stereo not drawn) do in these assays?
G9a block: -9.5%[59 µM]; BAZ2B block: -1.8%; JMJD2A Tudor: -21.4%; HP1b chromo inh: 10.1%

How did C=CC[C@@](C(C)=O)(C(=O)OC)C(NC(=O)OC)c1ccccc1 (stereo partly drawn) do in these assays?
Sfp PPTase inh: -12.2%

What do the screens show for `O=S(=O)(Nc1cccc(F)c1)c1ccc2[nH]c3c(c2c1)CCCCC3`?
G9a block: inconclusive; BAZ2B block: -27.0%[57.1 µM]; JMJD2A Tudor: inconclusive; HP1b chromo inh: inconclusive

What do the screens show for `CCOc1ccc(C(=S)NC2CCCCC2)cc1OC`?
G9a block: 12.6µM*; Sfp PPTase inh: 44.7µM*; BAZ2B block: -4.8%; JMJD2A Tudor: inconclusive; HP1b chromo inh: inconclusive; L3MBTL1 inh: -1.1%

Results for NC1=NC(=O)/C(=C/c2cccc(-c3ccc(S(N)(=O)=O)cc3)c2)S1 ?
G9a block: 35.5µM*; Sfp PPTase inh: -23.1%; BAZ2B block: inconclusive; JMJD2A Tudor: -23.4%; HP1b chromo inh: 11.5%; L3MBTL1 inh: 3.1%

Results for Cc1ccc(C)c(CN2C(=O)c3ccccc3S(=O)c3ccc(C(=O)N(C)Cc4ccccc4)cc32)c1 (stereo not drawn) ?
G9a block: -7.6%[59 µM]; BAZ2B block: -21.9%; JMJD2A Tudor: -23.9%; HP1b chromo inh: 17.7%

Results for NS(=O)(=O)c1ccc(NC(=S)NCc2ccc(Cl)cc2)cc1 ?
G9a block: 8.91µM*; Sfp PPTase inh: 22.4µM*; BAZ2B block: -25.7%; JMJD2A Tudor: -23.2%; HP1b chromo inh: inconclusive; L3MBTL1 inh: 0.5%

What do the screens show for `CCc1ccc(CN(Cc2cccnc2)C(=O)/C=C/c2ccc(OC)cc2)cc1`?
G9a block: 50.1µM*; Sfp PPTase inh: inconclusive; BAZ2B block: -23.9%; JMJD2A Tudor: -28.0%; HP1b chromo inh: 0.1%

How did COc1ccccc1NC(=O)N1CCN(c2nnc(C)c3c(C)n(-c4ccccc4)nc23)CC1 do in these assays?
G9a block: inconclusive; BAZ2B block: -3.9%; JMJD2A Tudor: -14.1%; HP1b chromo inh: 83.9%
